Activity calls are given as the source filed them.
What was measured:
[1] = compound effects on differentiated 3T3-L1 adipocyte viability – cell-based, 3T3-L1 adipocytes, calcein-AM fluorescence, 48 h, basal, profiling panel (AID 1163); conditions: 3T3-L1 adipocytes viability, higher = more signal
[2] = compound effects on hepatocellular carcinoma cell viability – HepG2, calcein-AM fluorescence, 48 h, basal, profiling panel (AID 1164); conditions: higher = more signal
[3] = compound effects on multiple myeloma cell viability – MM1S, calcein-AM fluorescence, 48 h, basal, profiling panel (AID 1165); conditions: higher = more signal
[4] = calcein-AM signal in unstimulated myeloma cells – cell-based, calcein-AM fluorescence, 48 h, PK04 Diversity Set, profiling panel (AID 1166); conditions: RPMI8226 myeloma viability, higher = more signal;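 also: cells grown under basal conditions without added stimulus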
[5] = JC-1 mitochondrial signal, unstimulated HepG2 cells – cell-based, JC-1 fluorescence, 24 h, 100 nL compound, profiling panel (AID 1167); conditions: HepG2 mitochondrial potential, higher = more signal
[6] = JC-1 mitochondrial signal, unstimulated adipocytes – cell-based, JC-1 fluorescence, 3T3-L1 adipocytes, 24 h, 100 nL compound, profiling panel (AID 1168); conditions: JC-1 mitochondrial fluorescence, higher = more signal, called active from +8 up or from −8 down
[7] = JC-1 mitochondrial signal, unstimulated myeloma cells – cell-based, JC-1 fluorescence, RPMI8226, 24 h, 100 nL compound, profiling panel (AID 1169); conditions: JC-1 mitochondrial potential fluorescence, higher = more signal
[8] = JC-1 mitochondrial signal, unstimulated MM1S myeloma – cell-based, JC-1 fluorescence, 24 h, 100 nL compound, profiling panel (AID 1170); conditions: MM1S mitochondrial potential, higher = more signal
[9] = resazurin metabolic signal in A549 cells – cell-based, resazurin fluorescence, 24 h, PK04 Diversity Set, profiling panel (AID 1171); conditions: A549 viability, higher = more signal, called active from +8 up or from −8 down
[10] = resazurin metabolic signal in HepG2 cells – cell-based, resazurin fluorescence, 24 h, PK04 Diversity Set, profiling panel (AID 1172); conditions: HepG2 viability, higher = more signal
[11] = budding yeast growth changes without added modifier – OD600, strain BY4716, 24 h, basal condition, primary screen (AID 1173); conditions: S. cerevisiae BY4716 growth, OD600, 24 h; higher = more signal, called active from +8 up or from −8 down
[12] = viability profiling in MM1S myeloma cells – cell-based, resazurin fluorescence, basal, 24 h, PK04 Diversity Set, profiling panel (AID 1174); conditions: higher = more signal, called active from +8 up or from −8 down
[13] = biological target: Dihydroorotate dehydrogenase (quinone), mitochondrial (Plasmodium falciparum (isolate 3D7)) (UniProt Q08210); test: inhibition of P. falciparum DHODH – biochemical, C-terminal His tag, absorbance 600 nm, primary screen (AID 1175); conditions: PfDHODH enzyme, DCIP absorbance 600 nm; higher = more signal, called active from +8 up or from −8 down;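 also: recombinant parasite enzyme with a five histidine tag at its C terminus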
Sequence of Dihydroorotate dehydrogenase (quinone), mitochondrial (Plasmodium falciparum (isolate 3D7)) (Q08210 whole entry, looked up): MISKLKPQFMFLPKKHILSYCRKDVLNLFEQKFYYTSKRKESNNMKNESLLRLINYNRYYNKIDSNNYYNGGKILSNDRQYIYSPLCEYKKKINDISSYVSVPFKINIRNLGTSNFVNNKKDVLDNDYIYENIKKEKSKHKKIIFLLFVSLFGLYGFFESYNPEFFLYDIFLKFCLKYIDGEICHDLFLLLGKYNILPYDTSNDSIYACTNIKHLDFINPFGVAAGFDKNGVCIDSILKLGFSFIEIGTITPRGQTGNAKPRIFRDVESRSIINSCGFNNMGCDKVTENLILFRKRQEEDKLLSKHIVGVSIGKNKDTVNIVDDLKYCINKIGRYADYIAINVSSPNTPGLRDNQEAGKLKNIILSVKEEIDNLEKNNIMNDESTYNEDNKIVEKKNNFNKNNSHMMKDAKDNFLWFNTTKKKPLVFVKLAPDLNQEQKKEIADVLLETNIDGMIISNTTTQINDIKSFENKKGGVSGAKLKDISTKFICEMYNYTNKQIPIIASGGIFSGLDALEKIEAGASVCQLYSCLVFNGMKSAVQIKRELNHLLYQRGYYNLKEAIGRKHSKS

[14] = growth modulation of vineyard yeast isolate – strain RM11-1a, OD600, basal, 24 h, primary screen (AID 1177);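 also: cultures grown under basal conditions with no added stressor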; conditions: S. cerevisiae RM11-1a growth, OD600, 24 h; higher = more signal, called active from +8 up or from −8 down
[15] = growth of efflux-deficient E. coli DRC39 – strain DRC39, OD650, 24 h, E. coli filamentation inducers, primary screen (AID 1178);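 also: growth measured as culture turbidity by optical density at 650 nm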; conditions: E. coli DRC39 acrAB, higher = more signal, called active from +8 up or from −8 down
[16] = growth of efflux-deficient E. coli DRC39 – strain DRC39, OD650, 48 h, E. coli filamentation inducers, primary screen (AID 1179);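 also: screen aims at cell division blockers that make cells filament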; conditions: E. coli DRC39 delta-acrAB growth, higher = more signal, called active from +8 up or from −8 down
[17] = viability profiling in RPMI8226 myeloma cells – cell-based, resazurin fluorescence, basal, 24 h, PK04 Diversity Set, profiling panel (AID 1180); conditions: higher = more signal;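 also: RPMI8826 multiple myeloma cell line at 5000 cells per well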
[18] = biological target: E3 ubiquitin-protein ligase XIAP (Homo sapiens) (UniProt P98170); test: small molecules binding XIAP protein – biophysical, small-molecule microarray, fluorescence 635 nm, primary screen (AID 1181); conditions: higher = more signal;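 also: score merges 667 nm emission and signal to noise over triplicate slides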
Sequence of E3 ubiquitin-protein ligase XIAP (Homo sapiens) (P98170 whole entry, looked up, the tested form may be a part): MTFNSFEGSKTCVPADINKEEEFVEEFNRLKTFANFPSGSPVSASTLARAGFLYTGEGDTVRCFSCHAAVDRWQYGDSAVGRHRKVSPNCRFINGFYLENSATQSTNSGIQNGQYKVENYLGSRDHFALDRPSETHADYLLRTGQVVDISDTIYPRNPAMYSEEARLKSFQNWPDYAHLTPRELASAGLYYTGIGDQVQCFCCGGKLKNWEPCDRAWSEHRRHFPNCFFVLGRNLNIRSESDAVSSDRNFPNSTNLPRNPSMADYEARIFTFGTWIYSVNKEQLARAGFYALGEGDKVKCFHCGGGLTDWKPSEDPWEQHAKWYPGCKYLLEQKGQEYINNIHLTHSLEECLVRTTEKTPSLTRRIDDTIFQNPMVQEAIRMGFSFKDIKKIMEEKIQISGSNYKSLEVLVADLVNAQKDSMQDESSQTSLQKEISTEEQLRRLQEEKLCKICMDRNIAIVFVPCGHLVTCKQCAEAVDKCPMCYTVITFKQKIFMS

[19] = system: XIP peptide (Xip251-270) binding; test: XIP fragment 251-270 binding compounds – biochemical, small-molecule microarray, fluorescence 635/667 nm, 0.1 µg/mL protein, primary screen (AID 1182); conditions: fluorescent protein binding, 635 nm, higher = more signal, called active from +8 up or from −8 down
XIP peptide (Xip251-270) = test: compounds binding XIP fragment 251-270 – biochemical, small-molecule microarray, fluorescence 635/667 nm, 0.5 µg/mL protein, primary screen (AID 1183); conditions: fluorescence 635 nm, higher = more signal

| SMILES | z-score [1] | z-score [2] | z-score [3] | z-score [4] | z-score [5] | z-score [6] | z-score [7] | z-score [8] | z-score [9] | z-score [10] | z-score [11] | z-score [12] | composite z-score [13] | z-score [14] | z-score [15] | z-score [16] | z-score [17] | composite z-score [18] | composite z-score [19] | composite z-score (XIP peptide (Xip251-270)) |
| --- | --- | --- | --- | --- | --- | --- | --- | --- | --- | --- | --- | --- | --- | --- | --- | --- | --- | --- | --- | --- |
| Cc1ccc(S[C@]2(C(=O)NCC(C)C)CC(=O)N(C(C)C)[C@@H]2c2ccc(CO)cc2)cc1 | 2.25 | -1.49 | 0.623 | -0.954 | 0.34 | -0.446 (inactive) | 0.134 | 0.381 | 0.443 (inactive) | -0.784 | 0.225 (inactive) | 1.13 (inactive) | -0.052 (inactive) | -1.24 (inactive) | 1.49 (inactive) | 0.719 (inactive) | 0.687 | -0.0481 | -0.467 (inactive) | -0.284 |
| COc1ccc(/C=C/C(=O)c2cccc(OCC(=O)OC(C)(C)C)c2)cc1 | 0.934 | 0.158 | -2.97 | -2.67 | 0.528 | 0.342 (inactive) | -0.702 | 0.656 | 1.26 (inactive) | 0.163 | -1.39 (inactive) | 1.11 (inactive) | 0.131 (inactive) | -0.428 (inactive) | 0.4 (inactive) | 0.0785 (inactive) | 1.76 | 0.0374 | 0.401 (inactive) | 0.247 |
| C=CCNC(=O)[C@H]1[C@@H]2C(=O)O[C@@H](c3ccccc3)[C@@H](c3ccccc3)N2[C@@H](c2ccc(OCCO)cc2)[C@]12C(=O)Nc1ccc(C#CCCO)cc12 | 2.12 | 1.05 | 0.416 | 0.364 | 0.355 | 0.815 (inactive) | -0.307 | 0.128 | 0.865 (inactive) | -0.0836 | -0.0378 (inactive) | 0.806 (inactive) | 0.0436 (inactive) | 1.25 (inactive) | 0.645 (inactive) | 0.499 (inactive) | 1.28 | -0.0371 | 0.331 (inactive) | 0.81 |
| C=C(/C(=C/C[C@H](OC(C)=O)c1cccc(OCCO)c1)c1cc(C(=O)OC)ccc1OC)C(C)C | 0.911 | 0.454 | -0.181 | 0.587 | 1.66 | 1.91 (inactive) | 0.00485 | 0.343 | 3.57 (inactive) | 1.97 | -1.63 (inactive) | 1.92 (inactive) | -0.569 (inactive) | -1.29 (inactive) | 2.48 (inactive) | 1.67 (inactive) | 1.87 | 0.0479 | -0.139 (inactive) | -0.595 |
| C=C(COC)/C(=C/C[C@H](OC(C)=O)c1ccc(CO)o1)c1cnc2ccccc2c1 | 0.788 | -0.957 | -1.42 | -0.182 | 0.117 | 0.411 (inactive) | 0.624 | -0.271 | 0.445 (inactive) | 0.441 | -1.24 (inactive) | 1.04 (inactive) | -7.31 (inactive) | -0.819 (inactive) | 1.48 (inactive) | 0.383 (inactive) | 0.981 | 0.292 | 1.5 (inactive) | 0.807 |
| NC(=O)NCC#Cc1ccc2c(c1)[C@]1(C(=O)N2)[C@H](c2ccc(OCCO)cc2)N2[C@H](c3ccccc3)[C@H](c3ccccc3)OC(=O)[C@H]2[C@@H]1C(=O)Nc1nc2ccccc2s1 | 1.17 | -0.348 | -0.285 | 1.55 | -3.12 | 2.65 (inactive) | -0.999 | -1.68 | 0.641 (inactive) | 0.0219 | 1.44 (inactive) | 1.33 (inactive) | -0.212 (inactive) | 3.21 (inactive) | 0.606 (inactive) | 0.681 (inactive) | 1.2 | -0.0398 | 0.245 (inactive) | -0.587 |
| CC(C)C[C@@H]1NC(=O)[C@@H]2C[C@H](C(=O)NCCCCCNC(=O)CS)[C@H](c3cccc(OCCO)c3)N2C1=O | 1.28 | -0.646 | -1 | 0.134 | 0.236 | 0.321 (inactive) | 0.14 | 0.072 | 0.621 (inactive) | 0.474 | -0.928 (inactive) | 1.47 (inactive) | -0.168 (inactive) | -1.14 (inactive) | 0.186 (inactive) | -0.115 (inactive) | 0.673 | -0.0351 | 1.58 (inactive) | 0.785 |
| Cc1ccc(S[C@]2(C(=O)NCCN3CCOCC3)CC(=O)N(Cc3cc(C(F)(F)F)cc(C(F)(F)F)c3)[C@@H]2c2ccc(CO)cc2)cc1 | 0.947 | -0.0671 | 1.15 | 0.603 | 1.18 | 0.784 (inactive) | -0.0854 | 0.685 | 3.33 (inactive) | 1.08 | -1.76 (inactive) | 0.828 (inactive) | -0.911 (inactive) | -2.54 (inactive) | 1.01 (inactive) | 1.45 (inactive) | 0.672 | 0.0808 | -0.316 (inactive) | 0.0326 |
| C=CC[C@]1(C(=O)N(C)C)N=C(c2ccc(OCCCO)cc2)O[C@H]1c1ccccc1CN=[N+]=[N-] | 0.988 | 1.18 | -1.17 | -0.862 | 2.11 | 0.0328 (inactive) | -0.942 | -0.587 | 1.26 (inactive) | 0.481 | -1.26 (inactive) | 0.838 (inactive) | -0.0916 (inactive) | -0.197 (inactive) | 1.53 (inactive) | 0.442 (inactive) | 0.747 | 0.0471 | 0.137 (inactive) | 0.53 |

— PubChem BioAssay
